The panel holds about 83,000 compounds, 20% with a hit somewhere; the sample as a whole holds those more often.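 Method: cells in 96-well plates; compound added at one concentration; 48 h incubation; percent growth measured; values under 10 scored active.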 Values without a mark were called inactive. The source made the active and inactive calls.

Assay in all cases: NCI-60 one-dose screen, 48 h (100 = growth as untreated, 0 = no growth, -100 = all killed)
Common to all, as to settings: 10 µM unless noted

In test [1] the test system is T-47D breast.
Test [2] relates to BT-549 breast.
For test [3], the system named is MDA-MB-435 melanoma.
For test [4], the system named is SW-620 colon.
Test [5] relates to HCC-2998 colon.
The test system of test [6] is KM12 colon.
Test [7] concerns HCT-116 colon.
For test [8], the system named is MCF7 breast.

For the compound `CCCc1nn2c(CCC(=O)c3nc4ccc([N+](=O)[O-])cc4[nH]3)nnc2s1`, the growth is 102% in test [1]; 111% in test [2]; 103% in test [3]; 97.6% in test [4]; 100% in test [5]; 104% in test [6].

As to `CN(CCNCc1ccccn1)CCNCc1ccccn1`, the growth was 0.513% (active) in test [1]; -2.61% (active) in test [2]; -30.7% (active) in test [3]; 4.13% (active) in test [4]; -25.2% (active) in test [7]; -46.8% (active) in test [5]. Further, the growth in test [6] is -0.112% (active).

With `O=C(CNc1cccnc1)Nc1ccc(C(=O)/C=C/c2ccc(Cl)cc2)cc1`, the growth in test [1] is 89.9%; in test [2], 89.7%; in test [3], 68.5%; in test [4] it was 74.3%; in test [5] it was 86.2%; in test [6], 69.3%.

Consider `COc1ccc(OC)c(NCC(=O)n2nc(/C=C\c3ccc(O)c(OC)c3)cc2/C=C\c2ccc(O)c(OC)c2)c1`, for which the growth in test [1] was 15.5%; in test [2], 17.1%; in test [3] it was 5.88% (active); in test [4], 9.13% (active); in test [5] it was 18%; in test [6] it was 11.1%.

With `CC(C)(C)OC(=O)NCc1cccc(N=C=S)c1`, the growth in test [1] was 11.2%; in test [2] it was 10.3%; in test [3] it was 51%; in test [4], 60.2%; in test [7], 56.2%; in test [5] it was 57%. In test [6], the growth is 51.6%.

For the compound `COc1ccc(/C=C/C(=O)/C=C(/C=C/c2ccc(OC)c(OC)c2OC)OB(F)F)c(OC)c1OC`, the growth in test [1] was 50.4%; in test [2] it was 31.4%; in test [3] it was 0.716% (active); in test [4], 8% (active); in test [5], 59.2%; in test [6] it was 22.8%.

For the compound `Clc1ccc(OCc2nc(-c3ccccc3)n[nH]2)c(Cl)c1`, the growth in test [1] was 95.6%; in test [2], 100%; in test [3], 97.7%; in test [4], 97%; in test [5] it was 99.8%; in test [6] it was 101%.

In the case of `CC(=O)O[C@@H]1[C@@H](OC(C)=O)[C@H](OC(C)=O)CO[C@H]1Nc1cccc2ccccc12`, the growth in test [1] is 86.6%; in test [2], 89.1%; in test [3], 102%; in test [4] it was 98.4%; in test [5], 94.2%; in test [6], 84.2%.

As to `Nc1ncc(-c2ccc3ncnc(Nc4ccc(F)c(Cl)c4)c3c2)cn1`, the growth was 26% in test [1]; 22.5% in test [2]; 84% in test [3]; 66.4% in test [4]; 21% in test [7]; 83.9% in test [5]. The growth in test [6] is 66.1%.

`Nc1nc(=S)ss1`: the growth in test [1] was 98.9%; in test [2], 101%; in test [3], 102%; in test [4], 99.2%; in test [7], 97.3%; in test [5], 97%. In addition, the growth in test [6] is 111%.

Take `Cc1cc(O[C@@H]2O[C@@H](C)[C@H](O)[C@@H](O)[C@H]2O)c2c3c(c(O[C@@H]4O[C@@H](C)[C@H](O)[C@@H](O)[C@H]4O)cc2c1)C(=O)c1c(O)cccc1C3=O`: the growth in test [1] was 56.6%; in test [2], 6.47% (active); in test [3] it was 92.8%; in test [4], 93.4%; in test [7] it was 81%; in test [5], 91.1%. Moreover, the growth in test [6] is 86.8%.

Consider `O=C(O)c1cn(C2CC2)c2cc(N3CCN(C(=O)CSc4nc(NS(=O)(=O)c5ccccc5)cc(=O)[nH]4)CC3)c(F)cc2c1=O`, for which the growth in test [1] is 116%; in test [2], 99%; in test [3], 90.1%; in test [4], 99.9%; in test [5], 91.7%; in test [6], 91.6%.

In the case of `CCC1CN2C(=N1)c1ccccc1-c1cc(Cl)ccc12` (configuration not stated), the growth was 21.9% in test [1]; 42.5% in test [2]; 25.4% in test [3]; 18.6% in test [4]; 1.68% (active) in test [7]; 28.5% in test [5]. Also, in test [6], the growth was 16.7%.

For `C/C(=N\N=C1/SCC(=O)N1c1ccccc1)c1ccco1`, the growth in test [1] was 114%; in test [2] it was 127%; in test [3] it was 88.6%; in test [4], 109%; in test [7], 92.7%; in test [5] it was 109%. Also, in test [6], the growth was 103%.

Turning to `c1ccc2nc(Cn3cc[n+](Cc4ccc5ccccc5n4)c3)ccc2c1`, the growth in test [1] is 29.8%; in test [2], 33.7%; in test [3], 52.8%; in test [4], 77.8%; in test [5] it was 57.8%; in test [6], 48%.

With `CN1C(=O)C2(NN=C(c3cccc4ccccc34)S2)c2ccccc21` (configuration not stated), the growth in test [1] was 5.27% (active); in test [2], 30.1%; in test [3], 57.8%; in test [4] it was 35.5%; in test [7], 14.8%; in test [5], 51.7%. For the same compound, the growth in test [6] was 30.8%.

For the compound `Cc1cn(-c2cc(C(=O)Nc3cccc(-n4ccc5c(NC(=O)c6ccccc6)nccc54)c3)cc(C(F)(F)F)c2)cn1`, the growth in test [1] was 62.5%; in test [2], 27.9%; in test [3] it was -14.9% (active); in test [4], 13.4%; in test [7], -78.6% (active); in test [5], 12.7%. Further, the growth in test [6] was -25.6% (active).

`CC(=O)N1N=C(CCC(=O)c2nc3ccc([N+](=O)[O-])cc3[nH]2)OC1c1ccc(O)cc1` (configuration not stated): the growth in test [1] was 85.5%; in test [2], 101%; in test [3], 105%; in test [4], 102%; in test [5], 98.7%; in test [6], 95.8%.

On to `C/C(=N/O)c1ccc(NC(=O)Cn2nc(-c3ccc(Cl)cc3)nc2N)cc1`, for which the growth in test [1] is 87%; in test [2], 116%; in test [3] it was 109%; in test [4], 104%; in test [7] it was 107%; in test [5], 103%. For the same compound, the growth in test [6] is 98.4%.

As to `Cc1ccc(Cn2cc(COc3ccc4c5ccnc(C)c5n(CCCc5ccccc5)c4c3)nn2)cc1`, the growth in test [1] is 89.9%; in test [2], 90.1%; in test [3], 106%; in test [4], 89.5%; in test [7], 60%; in test [5], 102%. In addition, the growth in test [6] is 97.9%.

Turning to `Clc1ccc(CN2COc3c(ccc4cccnc34)C2)cc1Cl`, the growth in test [1] was 5.72% (active); in test [2], 8.99% (active); in test [3] it was 12.8%; in test [4], 18%; in test [7] it was -39.1% (active); in test [5], -25.4% (active). Further, the growth in test [6] is 7.75% (active).

With `COc1cc(Nc2ncccc2C(=O)Nc2nc3ccc(F)cc3s2)cc(OC)c1OC`, the growth in test [1] was 36.2%; in test [2] it was 89.3%; in test [3] it was 21%; in test [4], 96.8%; in test [7], 13.8%; in test [5], 84.7%. Also, the growth in test [6] is 78.9%.

With `COc1cc(/C=C/C(=O)c2c(C)n([O-])c3cc(C)c(C)cc3[n+]2=O)cc(OC)c1OC`, the growth in test [1] is 51.8%; in test [2], 23%; in test [3], 45.8%; in test [4], 50.1%; in test [7], 42.6%; in test [5], 85.5%. Further, in test [6], the growth is 69.8%.

For the compound `COc1ccc(-c2cc(-c3nnc(SC/C(=N\O)c4ccccc4)n3-c3ccccc3)c3ccccc3n2)cc1`, the growth in test [1] was 106%; in test [2] it was 108%; in test [3], 108%; in test [4] it was 102%; in test [5], 103%; in test [6], 98.9%.

As for `CC[C@@]1(O)C(=O)OCc2c1cc1n(c2=O)Cc2c-1nc1ccccc1c2/C=N/OC(C)(C)C`, the growth in test [1] is 2.25% (active); in test [2], -7.82% (active); in test [3], 13.5%; in test [4], 11.5%; in test [7] it was 3.24% (active); in test [5], 6.39% (active). In addition, the growth in test [6] is 1.96% (active).

Turning to `COc1cc(/C=C\c2cc(/C=C\c3ccc(O)c(OC)c3)n(C(=O)CNc3ccccc3OC)n2)ccc1O`, the growth in test [1] is 91.8%; in test [2], 66%; in test [3] it was 6.34% (active); in test [4], 36.4%; in test [5] it was 112%; in test [6], 46.2%.

Consider `COc1cc(-c2nc3ccccc3s2)ccc1OCc1nc2n(n1)S(=O)(=O)c1ccccc1N2C`, for which the growth was 85.3% in test [1]; 80.2% in test [2]; 90% in test [3]; 92.4% in test [4]; 66.1% in test [7]; 109% in test [5]. In addition, the growth in test [6] is 84.2%.

Consider `COc1cc(-c2nc3sc(C)cn3c2/C=C2\C(=O)Nc3ccccc32)c(Br)c(OC)c1OC`, for which the growth in test [1] is 51.5%; in test [2] it was 14.8%; in test [3], -8.78% (active); in test [4], 21.2%; in test [7] it was 22%; in test [5] it was 97%. Moreover, the growth in test [6] was 15.1%.

Regarding `COc1cc(/C=C/C(=O)N2CCC=CC2=O)cc(OC)c1OC`, the growth was 25.6% in test [1]; 57.2% in test [3]; 29.3% in test [4]; 15.3% in test [8]; 6.96% (active) in test [7]; 100% in test [5]. In addition, in test [6], the growth was 66.6%.

Source of the values: PubChem BioAssay (NCI).
